Assay outcomes from PubChem BioAssay.
EphB4 antag – blocks human EphB4 binding to ephrin-B2 | P54760 | 97,000 tested, 0.15% active | inhibition, % at 7 µM | AID 720 | EphB4 LBD / TNYL-RAW-Alexa532 peptide, fluorescence polarization;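 active = inhibition above the screen-wide mean inhibition plus 3 SD, cut at about 15% in these data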;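 note: 0% = DMSO wells and 100% = excess unlabeled TNYL-RAW peptide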
Target sequence (P54760 whole entry, looked up, the tested form may be a part): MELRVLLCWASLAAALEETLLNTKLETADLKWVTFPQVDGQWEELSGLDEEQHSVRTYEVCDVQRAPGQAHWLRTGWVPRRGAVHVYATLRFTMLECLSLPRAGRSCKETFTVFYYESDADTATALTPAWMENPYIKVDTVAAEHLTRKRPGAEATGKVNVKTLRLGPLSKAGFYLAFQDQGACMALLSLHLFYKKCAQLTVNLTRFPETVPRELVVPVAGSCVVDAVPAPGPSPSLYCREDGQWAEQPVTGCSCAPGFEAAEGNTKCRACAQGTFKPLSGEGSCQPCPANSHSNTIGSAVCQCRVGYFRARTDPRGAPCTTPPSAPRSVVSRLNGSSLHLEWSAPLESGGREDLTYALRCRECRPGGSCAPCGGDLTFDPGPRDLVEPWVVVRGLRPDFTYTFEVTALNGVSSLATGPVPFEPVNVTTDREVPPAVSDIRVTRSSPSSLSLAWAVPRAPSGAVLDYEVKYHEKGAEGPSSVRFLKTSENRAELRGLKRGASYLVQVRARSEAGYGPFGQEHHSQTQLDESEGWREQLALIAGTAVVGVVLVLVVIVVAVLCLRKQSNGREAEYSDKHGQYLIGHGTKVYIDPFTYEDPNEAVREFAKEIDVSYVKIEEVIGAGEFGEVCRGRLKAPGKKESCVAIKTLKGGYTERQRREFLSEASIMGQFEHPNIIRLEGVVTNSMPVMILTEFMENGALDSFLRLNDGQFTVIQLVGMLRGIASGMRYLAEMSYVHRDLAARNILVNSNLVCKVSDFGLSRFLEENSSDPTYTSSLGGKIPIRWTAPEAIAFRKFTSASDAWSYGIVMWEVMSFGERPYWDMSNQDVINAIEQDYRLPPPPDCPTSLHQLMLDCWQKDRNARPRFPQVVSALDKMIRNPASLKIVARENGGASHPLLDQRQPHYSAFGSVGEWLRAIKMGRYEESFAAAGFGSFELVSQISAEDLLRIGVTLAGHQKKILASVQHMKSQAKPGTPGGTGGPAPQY
ERb SRC1 inh – blocks coactivator binding to human estrogen receptor beta; Q92731; TR-FRET ER-beta LBD / SRC1-Cy5 peptide binding; receptor agonist-loaded with 1 µM estradiol; inhibition, % at 25.6 µM; 86,000 tested, 1.3% active; AID 633;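 active = compounds whose percent inhibition of the receptor-coactivator binding signal exceeds about 50% in the single-dose screen, limit read from the data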;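 note: 0% = receptor plus peptide wells without compound and 100% = peptide-only wells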
ERa SRC1 pot – ER-alpha (human) coactivator binding potentiation | P03372 | TR-FRET ERalpha-LBD/SRC-Cy5 coactivator binding, 2 h; 100 = basal binding, no effect | coactivator binding (% of control), % at 25.6 µM | 86,000 tested, 1.3% active; in the data active = activity above about 200%;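 note: binding measured in presence of low estradiol as agonist stimulus; 0% = peptide alone without receptor and 100% = receptor with peptide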
ERa SRC1 inh – ER-alpha (human) coactivator binding inhibition. inhibition, % at 25.6 µM. P03372. TR-FRET ER-alpha LBD / SRC-1 peptide, estradiol-bound. AID 629. 86,000 tested, 1.7% active; in the data active = inhibition above about 50%;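 note: 0% = receptor plus peptide control and 100% = peptide only without receptor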
Active calls of the source: *; . = not tested or not shown; + = active, no number; [ ] = remark or other dose. The list is not random: actives were taken first. Their share in the collection is about 2.8%.

SMILES	EphB4 antag	ERb SRC1 inh	ERa SRC1 pot	ERa SRC1 inh
Cc1cc(C)c(S(=O)(=O)NCc2ccc3c(c2)cc(C)n3C)c(C)c1	-4.1	12.2	256.7*[fluorescence artefact?]	10.1
c1coc(-c2nn3c(-c4ccco4)nnc3s2)c1	8.4	55.4*	76.4	57.7*[fluorescence artefact?]
NC1=NC2(CCCCCC2)n2c(nc3ccccc32)N1	-4.5	-5.8	25.6	64.8*[fluorescence artefact?]
COc1ccc(CN(Cc2cccnc2)C(=S)NCCc2ccccc2)cc1OC	2.6	.	.	.
COc1ccc(-c2nnc(SCC(=O)NC(=O)NCc3ccccc3)o2)cc1	4.8	8.0	312.5*[fluorescence artefact?]	20.9
Cc1ccc(N/C(CSC(N)=O)=N/S(=O)(=O)c2ccccc2)cc1	-2.9	-0.4	94.9	-5.2
C[C@]12CC[C@@H]3c4ccc(OC(=O)c5ccccc5)cc4CC[C@H]3[C@@H]1CC[C@@H]2O	.	-0.7	298.5*	-7.0
O=C(Nc1ccccc1)c1ccc(N2CCN(c3ccccn3)CC2)c(S(=O)(=O)N2CCOCC2)c1	0.1	27.0	340.3*[fluorescence artefact?]	27.0
CC(C)=CCC/C(C)=C/CCC(C)NCCN1CCNCC1 (stereo not given)	-11.5	-4.6	200.7*[fluorescence artefact?]	4.7
CCN(CC)CCOc1nc(C)nc2c1oc1ccccc12	3.5	-2.5	113.2	-3.3
Cc1ccc(C2NC(=O)c3c(sc4c3CCN(C)C4)N2)s1 (stereo not given)	0.4	36.2	28.7	53.5*[fluorescence artefact?]
Cc1cccc(/C=N\NC(=O)c2sccc2-n2cccc2)c1	-9.3	.	.	.
C[C@]12CC[C@@H]3c4ccc(O)cc4CC[C@H]3[C@@H]1CC[C@@H]2OC(=O)CCC(=O)O	.	3.6	107.3	9.3
Cc1cc(C)n(-c2ccc(C(=O)OCC(=O)NCc3ccco3)cc2)n1	-0.6	4.3	107.1	3.8
Cc1ccc(NC(=O)Cn2c(=O)oc3cc(S(=O)(=O)N4CCC(C)CC4)ccc32)cc1C	-12.6	61.6*[fluorescence artefact?]	52.0	42.7
CCOC(=O)C1CCCN(C(=O)c2ccco2)C1 (stereo not given)	1.6	-1.4	121.1	-1.4
Cc1nc2ccc(NC(=O)Cc3cccs3)cc2s1	.	44.1	59.8	61.6*[fluorescence artefact?]
O=C(Nc1cccnc1N1CCOCC1)c1cc2ccccc2oc1=O	.	-12.6	120.8	-3.5
CCN(CC)S(=O)(=O)c1cccc(C(=O)NC(C(=O)Nc2nnc(C)s2)C(C)C)c1 (stereo not given)	0.9	-3.7	87.3	-3.0
CCCCn1c(SCC(N)=O)nc2c(sc3ccccc32)c1=O	2.3	23.8	263.4*	53.0*[fluorescence artefact?]
CCCc1cc2c(=O)c(-c3ccccn3)coc2cc1OC	-2.7	6.6	+[fluorescence artefact?]	9.0
CCOC(=O)C1=C(c2ccccc2)NC(SCC(=O)NC2CCCCC2)=C(C#N)C1c1ccco1 (stereo not given)	-3.4	13.1	364.2*[fluorescence artefact?]	12.7
Cn1nc(C(=O)Nc2sccc2C(N)=O)ccc1=O	2.8	54.3*[fluorescence artefact?]	21.1	62.9*[fluorescence artefact?]
O=C(c1ccc(Oc2ccccc2)cc1)c1nc2c(n1O)CCCC2	-1.2	-12.4	97.0	-4.5
COc1ccc(N2CCN(C(c3ccccc3)c3nnnn3Cc3ccc(F)cc3)CC2)cc1 (stereo not given)	6.4	0.7	104.7	-8.2
SMILES	EphB4 antag	ERb SRC1 inh	ERa SRC1 pot	ERa SRC1 inh
COc1c2c(nc3occc13)C(CCC(C)(C)O)(OC)C(O)CC2 (stereo not given)	-8.0	-3.1	109.2	-4.9
O=C(NCc1ccco1)c1ccc(Cn2c(=O)c3ccccc3n(Cc3cccc(Cl)c3)c2=O)cc1	-0.9	50.0	61.3	66.6*[fluorescence artefact?]
COc1ccc(N2CSC3=C(C#N)C(c4cc(OC)c(OC)cc4OC)CC(=O)N3C2)c(OC)c1 (stereo not given)	-6.7	-9.7	101.0	54.8*[fluorescence artefact?]
O=c1c2ccccc2nc2n1CCCCN2	-3.3	11.6	82.0	79.9*
CCOC(=O)N1CCN(c2c(-c3ccccc3)c3cc(Cl)ccc3[nH]c2=O)CC1	-1.8	.	.	.
CC(C)CN(C(=O)COC(=O)C1c2ccccc2Oc2ccccc21)C1CCS(=O)(=O)C1 (stereo not given)	-1.0	-5.1	100.2	-9.3
COc1ccc(C(=O)NCC(=O)OCC(=O)c2ccc3c(c2)OCCO3)cc1	-0.8	.	.	.
O=C(NCc1cccs1)c1cc(-c2cccs2)on1	4.7	-5.8	114.1	-5.5
O=C(COc1ccc2ccccc2c1)NCCNC(=O)COc1ccc2ccccc2c1	-3.6	-4.0	317.1*[fluorescence artefact?]	11.0
Cc1ccc2[nH]c3c(N4CCc5ccccc5C4)ncnc3c2c1	-0.8	-8.7	101.7	-1.3
Cc1cc(NC(=O)c2ccccc2F)n(-c2nc3ccccc3[nH]2)n1	8.9	52.0*[fluorescence artefact?]	183.8	53.0*[fluorescence artefact?]
CSCC[C@H](NC(=O)c1nn(C)c(=O)c2ccccc12)c1nc2ccccc2[nH]1	-0.2	-3.1	100.5	6.3
CC(c1ccccc1)C1CC(=O)N(C2CCCCC2)C1=O (stereo not given)	16.8*	2.5	97.1	-2.3
COC(=O)c1cc(S(=O)(=O)n2nc(C)c(Br)c2C)c(Cl)cc1Cl	2.4	5.9	113.4	-7.4
COc1ccc(-c2ccc(-c3nnc(-c4ccncc4)o3)cc2)cc1	.	31.1	184.1	56.2*[fluorescence artefact?]
CCS(=O)(=O)N1Cc2ccccc2CC1C(=O)N1CCN(c2ccccc2)CC1 (stereo not given)	-5.1	2.8	222.6*[fluorescence artefact?]	14.0
COc1ccc(N2CSC3=C(C#N)C(c4cccs4)CC(=O)N3C2)cc1 (stereo not given)	-0.7	41.2	69.2	54.1*[fluorescence artefact?]
COc1cc2cc(C#N)c(SCC(=O)N3CCOCC3)nc2cc1OC	-5.0	1.4	100.0	2.4
CCN(CC)S(=O)(=O)c1ccc(C(=O)NCc2cccs2)cc1	0.5	.	.	.
COc1ccc2cc(C#N)c(SCC(=O)N3CCCC3)nc2c1	2.3	-5.8	95.3	-13.5
CCOc1cc(C(=O)OCC(=O)NCc2ccco2)cc(OCC)c1OCC	-8.6	44.5	79.8	56.9*[fluorescence artefact?]
CCOc1ccccc1C(=O)N1CCN=C1SCc1cccnc1	0.8	-17.2	116.8	1.8
COc1ccc(C)cc1NC(=O)c1cnc2scc(C)n2c1=O	.	9.4	215.7*[fluorescence artefact?]	20.1
COC(=O)C1C(=O)NC(SC)=C(C#N)C1c1ccccc1F (stereo not given)	1.3	-7.2	111.8	-6.5
COc1ccc(N=c2scc(-c3ccc(S(=O)(=O)N4CCOCC4)cc3)n2CCCO)cc1	.	-4.0	98.9	-6.6
SMILES	EphB4 antag	ERb SRC1 inh	ERa SRC1 pot	ERa SRC1 inh
c1csc(Cc2nn3c(-c4n[nH]c5c4CCC5)nnc3s2)c1	-5.6	62.3*	27.3	86.7*[fluorescence artefact?]
COCc1cc(C)nc(SCC(=O)Nc2ccccc2C)c1C#N	0.9	-11.4	135.0	-3.3
CC(C)CCN1CC(O)=C(c2nc(-c3ccc(Cl)cc3)cs2)C1=N	7.1	28.0	219.4*	24.0
CCOC(=O)c1cnc(SCc2cccc(C)c2)nc1N	6.3	-1.6	84.7	-3.3
CSc1ccc(Cl)c(C(=O)OCC(=O)NCc2ccco2)c1	0.4	47.5	141.6	52.3*[fluorescence artefact?]
COc1ccc(CNC(=O)CCCn2c(SCC#N)nc3cc4c(cc3c2=O)OCO4)cc1	-5.2	.	.	.
CCOC(=O)c1c(C#N)c(SCC(=O)Nc2ccc(OC)cc2)nc2c1CN(CC)CC2	2.6	-1.0	262.1*	-2.2
CC(C)CN(C(=O)COC(=O)c1cc2c(s1)CCC2)C1CCS(=O)(=O)C1 (stereo not given)	7.0	74.5*	23.3	80.4*
O=C1Nc2ccc([N+](=O)[O-])cc2C1(O)N1CCCCCC1 (stereo not given)	6.3	.	.	.
CCOc1cccc2cc(C(=O)N3CCc4ccccc43)c(=O)oc12	-1.4	-4.8	113.3	6.5
